Source: ChEMBL document CHEMBL3988442, “University of Dundee, Small-Polar-MMV Screening Library” (2021)
Out of some 38,000 compounds screened, about 1,200 (3.2%) showed an effect of 50% or more. The median lay at about -58%. This excerpt belongs to a sample that is enriched for strong results.

Tested on: Plasmodium falciparum
Assay: Calibr Malaria Delayed Death Assay SOP
Format: functional, organism-based
Set-up: scale not given: in the data most compounds retested in dose-response had high values
Details: concentration 4.99e-06 (unit not given; other assays of the set use mol/L)

SMILES	Percent Effect [%]
N[C@H]1CN(C(=O)c2ccc(Cl)cc2O)C[C@@H]1C1CC1	32.78
O=C(CN1CCc2cncnc2C1)NCCOc1cccc(Cl)c1	-29.73
CO[C@H]1CCN(Cc2cccs2)[C@@H]2CN(Cc3ccncc3)C[C@H]12.O=C(O)C(F)(F)F.O=C(O)C(F)(F)F.O=C(O)C(F)(F)F	59.98
CCOc1ccc(-c2c(C#N)c(N)nc3c2COCC3)cn1	-92.51
Cc1cc(NC(=O)N2CCCC2C(=O)NC2CC2)c2ncccc2c1 (configuration not stated)	-118
COc1cc(I)c(Cl)cc1C(=O)N(C)CC(=O)NC(C)(C)C	-34.35
CC(C)n1nc(CN2CCCC2)c2c1CN(CC1CC1)CC2.O=C(O)C(F)(F)F.O=C(O)C(F)(F)F	54
CNc1cc(N2CCCC2CNCc2cccc(C#N)c2)ncn1 (configuration not stated)	-40.51
Fc1cccnc1N1CCC(NCc2cccc3cn[nH]c23)C1 (configuration not stated)	-62.75
Cn1ccnc1CN1CCN(CC(O)c2ccc(F)c(F)c2)CC1 (configuration not stated)	-68.2
Cc1noc(C)c1CN1CCO[C@H]2CN(Cc3ccc(F)cc3)C[C@H]21.O=C(O)C(F)(F)F.O=C(O)C(F)(F)F	54.02
COCCN(C)C(=O)NCCc1coc(-c2ccc(C)cc2)n1	-79.36
Cc1nc2c(c(N(C)CC3Cc4ccccc4CN3C)n1)CCNCC2 (configuration not stated)	41.97
CN(CC1CCCN1C)c1nccc(C2CCCC2)n1 (configuration not stated)	7.396
O=C(c1cccnc1)N1CCC2(CC1)CCN(Cc1ccccn1)C2=O	-24.21
Cc1cccc(NC(=O)c2ccc(OCc3nnnn3C)cc2)n1	-114.2
Cc1cccc(C2(C(=O)NCC3CN(C)CCO3)CC2)c1 (configuration not stated)	-0.8202
COCCNC(=O)c1ccc2c(=O)n3c(nc2c1)CCCCCC3	-86.41
Cc1nc[nH]c1CN1CCN(C(=O)CN2CCCC2)[C@H]2CS(=O)(=O)C[C@H]21	-125.3

SMILES	Percent Effect [%]
CO[C@@H]1CCN(Cc2nccs2)C[C@@H]1Cc1cccc(C)c1.O=C(O)C(F)(F)F	-13.39
Cc1nc2c(c(NCc3ccc(-c4ccccn4)s3)n1)CCNCC2	73.48
O=C(O)Cc1cnc(-c2c(Cl)cccc2Cl)s1	-103
Cc1cccc(N2CCN(CCS(=O)(=O)c3ccc(Br)cc3)CC2)c1C	-66.5
O=C1CC2(CCSC2)C(=O)N1Cc1coc(-c2ccccc2)n1 (configuration not stated)	-69.36
Cc1cc(C)c2[nH]c(=O)c(CN3CCC(O)(CN(C)C)C3)cc2c1 (configuration not stated)	5.101
CCC(O)CN1CCN(C(=O)Cc2cc(Cl)ccc2OC)CC1 (configuration not stated)	-20.59
COc1cc(F)ccc1C(C(=O)O)N(C)CCN1CCCC1 (configuration not stated)	71.25
CN1C[C@H]2N(c3ncccn3)CCC[C@@]2(C(=O)NCC2CC2)C1.O=C(O)C(F)(F)F	-55.87
Cc1c(Br)cccc1C(=O)NCC1CCNCC1.Cl	-131.1
COc1ccc(CNC(C)c2cccc(Cl)c2)c(OC)c1OC (configuration not stated)	42.06
NC(=O)c1ccc(N2CCCCC2)c(NC(=O)c2cc(Br)ccc2Cl)c1	-37.22
CC1CCN(CCCNS(=O)(=O)c2cc(F)cc(F)c2)CC1.Cl	61.9
COc1c(CNC2CCc3ccccc32)c(C)nn1C (configuration not stated)	30.71
O=C(NCC(O)C1CC1)Nc1cnn(Cc2ccccc2)c1 (configuration not stated)	-47.94
CN1CCN(c2ccc(Br)cc2NC(=O)c2ccco2)CC1	52.34
CC(C)CC(=O)N1CCC2(CC1)OC(C(N)=O)Cn1ccnc12.O=C(O)C(F)(F)F (configuration not stated)	-41.43
CN1CCC(N(Cc2ccco2)S(=O)(=O)c2ccc(Br)cc2Cl)CC1	73.43
CN(C)CCO[C@H]1CN(C(=O)c2ccc(C#N)cc2)[C@@H]2COC[C@H]12	-51.41

SMILES	Percent Effect [%]
CCc1nc2c(c(C)c(C)n2Cc2cccnc2)c(N)c1C	18.39
CNC(=O)C1CCN(S(C)(=O)=O)CC1	-158.4
Cc1nc2n(n1)CC(NCc1ccc(Cl)c3cccnc13)CC2 (configuration not stated)	12.21
Cc1c(C(=O)N2CCCC(O)(CN(C)C)CC2)c2cc(O)ccc2n1C (configuration not stated)	-101.4
CN(C)[C@H]1CCN(c2ccnc(C(=O)NCc3ccco3)c2)C1	-104.8
CN1CCN(C[C@@H]2OC[C@H]3CN(Cc4cccc(F)c4)CC[C@H]32)CC1.O=C(O)C(F)(F)F.O=C(O)C(F)(F)F.O=C(O)C(F)(F)F	17.46
N[C@@H](C(=O)N1CCN(c2ccccc2Cl)C(=O)C1)c1ccccc1	-16.48
Cc1ccc(C(=O)N2CCC3(CCC(=O)N(CC(C)O)C3)CC2)c(O)c1 (configuration not stated)	-27.05
O=C(O)c1coc(COc2cccc3cnccc23)n1	-75.43
Cc1ccc(-c2nc(CNS(=O)(=O)N(C)C)[nH]c2-c2ccccn2)cc1	-8.879
CCNC(=O)NC(=O)CNc1cccc(C(=O)c2ccccc2)c1	-85.13
CN(CCCO)C(=O)c1cc(COc2ccc3c(c2)CCCC3)on1	-142.4
Cc1cc(C(=O)NCc2cccnc2N2CCCC(O)C2)c(C)o1 (configuration not stated)	-87.63
CCc1noc(CN2CCCC(Cn3nc(C)nc3C)C2)n1 (configuration not stated)	-109.5
Fc1cccc(OC2CCN(CCn3cc4ccccc4n3)CC2)c1	-79.08
COc1ccc(C)cc1CC(=O)NC1(C#N)CCOCC1	-117.4
Cn1ccnc1CCC1CCCCN1Cc1nccn1C (configuration not stated)	23.43
CC(C)Cc1nc(OCC(=O)O)c(C#N)c2c1CCCC2	-37.32
Clc1ccccc1-c1cc(CNc2ncnc3c2CCNCC3)no1	79.72
